Only some compounds are listed: those with a hit (about 2.3% of all), similar ones and a draw of the others.
M1 PAM: human M1 muscarinic receptor positive allosteric modulators, primary screen, CHO-K1 cells, Fluo-8 calcium fluorescence, 1536-well; 0.088% of 360,000 active; CHO-K1 hM1, ACh EC20; 0% = ACh EC20, 100% = maximal ACh; activation, % at 3 µM; Muscarinic acetylcholine receptor M1 (Homo sapiens), P11229; in the data active = activation above about 19%, passing the limit was not always enough
Target sequence (P11229 whole entry, looked up): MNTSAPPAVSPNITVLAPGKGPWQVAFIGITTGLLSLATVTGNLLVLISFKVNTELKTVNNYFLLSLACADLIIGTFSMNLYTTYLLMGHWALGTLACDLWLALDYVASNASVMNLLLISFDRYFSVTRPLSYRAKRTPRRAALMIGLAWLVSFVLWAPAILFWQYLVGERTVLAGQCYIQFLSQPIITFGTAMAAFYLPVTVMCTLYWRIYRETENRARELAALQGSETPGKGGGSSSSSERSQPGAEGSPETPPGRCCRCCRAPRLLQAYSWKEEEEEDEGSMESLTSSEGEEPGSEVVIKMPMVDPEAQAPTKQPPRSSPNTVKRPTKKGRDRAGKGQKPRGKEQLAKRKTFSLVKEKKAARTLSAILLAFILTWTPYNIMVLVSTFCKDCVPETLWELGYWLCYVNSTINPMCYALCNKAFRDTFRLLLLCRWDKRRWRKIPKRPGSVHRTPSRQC
M1 antag: human M1 muscarinic receptor antagonists, primary screen, CHO-K1 cells, Fluo-8 calcium fluorescence, 1536-well. Muscarinic acetylcholine receptor M1 (Homo sapiens), P11229. CHO-K1 hM1, ACh EC80 antagonist. inhibition, % at 3 µM. 1.3% of 360,000 active;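 active = percent inhibition above its own plate's cutoff, namely the mean of that plate's compound wells plus 3 SD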;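 also: peak over basal fluorescence ratio during 140 s after agonist addition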
M1 PAM parental: nonselective calcium activators in parental CHO-K1 cells, primary screen, counter-screen for M1 PAM project, cell-based, Fluo-8 calcium fluorescence, full deck, 1536-well. ATP EC20; 0% at ATP EC20, 100% at ATP max. activation, % at 3 µM. 0.02% of 360,000 active;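 active = activation above the run cutoff, the mean activation of all test compounds plus 3 SD, cut at about 40% in these data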;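 also: peak over basal fluorescence ratio in a 140 s read after ATP addition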
CHRM1 agonist: human M1 muscarinic receptor agonists, primary screen, Fluo-8 calcium fluorescence, CHO-K1 cells, HTS. Muscarinic acetylcholine receptor M1 (Homo sapiens), P11229. CHO-K1 hM1, agonist mode; 0% DMSO, 100% acetylcholine EC100. activation, % at 3 µM. 0.33% of 360,000 active;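 active = activation above the run's mean compound activation plus 3 SD, cut at about 16% in these data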;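 also: peak over basal fluorescence ratio within a 140 s kinetic read after compound addition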
CHO-K1 Ca antag: nonselective inhibitor or artifact in parental CHO-K1 cells; ATP-induced calcium, Fluo-8 fluorescence; 0.6% of 360,000 active; AID 602250; inhibition, % at 3 µM;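 active = inhibition above a per-plate cutoff, the plate's mean sample inhibition plus 3 SD, cut at about 24% in these data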
M1 ag parental: counter-screen for M1 agonists: effect in parental CHO-K1 cells. Fluo-8 calcium fluorescence; scaled to maximal ATP response, vehicle zero. 0.48% of 360,000 active. activation, % at 3 µM; in the data active = activation above about 15%;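 also: untransfected CHO-K1 host cells lacking M1 receptor as counterscreen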
Large screens that a line does not name were inactive; ! = repeats disagree.

Cc1ccc(/C=C2\SC(=S)N(/N=C/c3cc([N+](=O)[O-])ccc3O)C2=O)o1	none
COc1ccccc1C(=O)Nc1ccc2c(c1)OCCO2	none
Cc1ccc(-c2nnn(CC(=O)N(CC(=O)NC3CCCC3)c3cccc(F)c3)n2)o1	none
OCCCNCc1ccc(N(c2ccccc2)c2ccccc2)cc1	M1 antag 70.5
O=C(CCc1c[nH]c2ccccc12)NC(Cc1c[nH]c2ccccc12)C(=O)O (centres undefined)	none
COc1ccccc1-c1cnc(C(O)c2cc(C)ccc2C)[nH]1 (centres undefined)	none
c1ccc(OCCN2CCNCC2)cc1	none
CCOc1ccc2nc(NS(=O)(=O)c3ccc4c(c3)n(C)c(=O)n4C)sc2c1	CHO-K1 Ca antag 26
CCOC(=O)c1c(C)[nH]c(C(=O)OCC(=O)Nc2ccc(Cl)cn2)c1C	none
CN(c1ccccc1)S(=O)(=O)c1cccc(NC(=O)CSc2nncs2)c1	CHO-K1 Ca antag 29
CCCCCC(=O)N1C[C@H](O)[C@@H](n2cc(-c3ccc(F)cc3)nn2)C[C@@H]1c1ccc(OC)cc1	none
COc1ccc(CCN(/C=C2\Sc3ccccc3C2=O)C(C)=O)cc1OC	none
CCOC(=O)c1cn(Cc2ccccc2)c(C(=O)OC(C)(C)C)c1O	M1 ag parental 44
Cc1ccc(CNC(=O)c2ccc(CNS(=O)(=O)c3ccc4c(c3)C(C)(C)C(=O)N4C)cc2)o1	none
Cc1cc(Cl)ccc1-c1nc(NC(C)C)nc2ccsc12	none
C=CCn1c(COc2ccc(CC)cc2)nnc1SC/C(O)=C(\C#N)c1nc2ccccc2[nH]1	CHO-K1 Ca antag 26
CCCCNC(=O)c1c(CSc2ccccc2)noc1C(=O)NCc1ccccc1	none
CCOc1ccccc1C(=O)NC(C)CCc1ccccc1 (centres undefined)	none
COc1ccc(OCC(=O)NC(=S)Nc2ccc3c4c(cccc24)CC3)cc1	M1 ag parental 22.4
CCOC(=O)c1cnc2ccccc2c1NCc1ccco1	M1 antag 92
COC(=O)Cn1nc(-c2ccc(C)c(S(=O)(=O)N(C)C)c2)c2ccccc2c1=O	none
COc1cccc(C=Cc2nccc3ccccc23)c1OC	none
CC[N+](CC)(CC#Cc1ccccc1)CC(=O)c1ccc(Cl)cc1	M1 antag 35
Cc1ccc(NC(=O)C(=O)NCCN2CCN(S(C)(=O)=O)CC2)cc1C	none
Cn1c2ccccc2c(=O)c2ccc(C#CC3(O)CCCCC3)cc21	M1 antag 39.2
O=C(/C(=C/c1ccc(Cl)cc1)c1nc2ccccc2[nH]1)c1cccs1	M1 antag 94.4
Cc1cc(Nc2ccccc2F)n2nc(C)nc2n1	none
O=C(NC(NC(=S)Nc1ccccc1)C(Cl)(Cl)Cl)c1cccc(Cl)c1 (centres undefined)	M1 antag 29.8, CHO-K1 Ca antag 31.9
CCOc1ccc(NC(=O)c2ccc(CN3CCc4ccccc4C3)cc2)cc1	M1 antag 39, CHO-K1 Ca antag 27
CCc1ccccc1N1CC(C(=O)N2Cc3ccccc3CC2C(N)=O)CC1=O (centres undefined)	none
Cc1ncc(CO)c(CNc2ccc(-c3nc4ccccc4[nH]3)cc2)c1O	none
Cc1cc(C)n(-c2nc3c(c(=O)[nH]c(=O)n3C)n2Cc2ccccc2)n1	CHO-K1 Ca antag 25
Cc1noc(C)c1C(=O)OC(C)C(=O)NC(C)c1ccc(Cl)cc1Cl (centres undefined)	none
COC(=O)c1ccc(CSc2nnnn2C)o1	M1 antag 43
COc1ccc(CN2C(=O)C(CC(C)C)Nc3ncnc(N4CCN(c5ccccn5)CC4)c32)cc1 (centres undefined)	none
CC1CCC(NC(=O)Cn2cnc3sccc3c2=O)CC1 (centres undefined)	none
Cc1cccc(C(=O)NNC(=S)NC(=O)c2ccccc2)c1	CHRM1 agonist 97, CHO-K1 Ca antag 35, M1 ag parental 100
O=C(NCCCN1CCCC1)c1ccc2c(c1)N(Cc1ccccc1F)C(=O)c1ccccc1S2=O (centres undefined)	M1 antag 33
COCCn1c(SCC(=O)Nc2ccc3[nH]c(=O)[nH]c3c2)nc2ccccc21	M1 antag 38.2
COc1ccc(NS(=O)(=O)c2ccc(OCC(=O)N3CCCC3)cc2)cc1	M1 ag parental 17
CC(=O)NC(CC(=O)N(C)Cc1cccc(Cl)c1Cl)c1ccccc1 (centres undefined)	none
O=C(Cn1cnc([N+](=O)[O-])n1)c1ccc(O)c(O)c1	none
COCCCNC(=O)c1ccccc1Sc1ccc(NC(C)=O)nc1	CHO-K1 Ca antag 23.8
COc1cc(C(=O)Nc2ccc(Oc3ncnc4sc(-c5ccccc5)cc34)cc2)cc(OC)c1OC	none
COC(=O)CCN(C(=O)c1ccc(N2CCCC2)c([N+](=O)[O-])c1)c1ccccn1	none
COC(=O)CNC(=S)NC(=O)c1ccc(C(C)(C)C)cc1	M1 antag 72.0
CC(=O)Nc1ccc(Sc2ncccc2C(=O)Nc2ccc(OC(F)(F)F)cc2)cn1	M1 antag 64.2, CHRM1 agonist 65.8, CHO-K1 Ca antag 58.7, M1 ag parental 52.9
O=C(Nc1ccc(Cl)cc1)c1cc2c(cc1O)[nH]c1ccccc12	CHO-K1 Ca antag 28.8, M1 ag parental 15.9
CCC1(c2ccc(F)cc2)NC(=O)N(CC(=O)c2cc(C)n(C3CC3)c2C)C1=O (centres undefined)	CHRM1 agonist 30.3, M1 ag parental 25.6
CCCCN1C2CCCC1CC(NC(=O)C1CCCCC1)C2 (centres undefined)	M1 antag 42.6
CCCC1(C(=O)OC)NC(c2ccc(OC)c(OC)c2)C2C(=O)N(c3ccc4c(c3)OCO4)C(=O)C21 (centres undefined)	none
N#C/C(=C\c1ccc(N2CCOCC2)o1)C(=O)NCCc1ccccc1	CHRM1 agonist 21, M1 ag parental 23
O=C(COC(=O)c1ccccc1O)Nc1cc([N+](=O)[O-])ccc1Cl	none
CCc1ccc2[nH]c(O)c(N=Nc3nc(-c4ccccc4)cs3)c2c1	CHRM1 agonist 20
CCOc1ccc(NC(=S)NC(=O)c2cnn(CC)c2)c([N+](=O)[O-])c1	none
CCc1cccc(C)c1NC(=S)NCC(c1cccnc1)N(C)C (centres undefined)	M1 ag parental 17.1
CC(C)Cn1c(N)c(C(=O)COC(=O)Cc2cccs2)c(=O)n(C)c1=O	M1 antag 30

Screening results: PubChem BioAssay, The Scripps Research Institute Molecular Screening Center
